MIN6 prolif – inducers of beta-cell replication in MIN6 cells; MIN6 cells proliferation, ATPlite luminescence, 48 h; cells starved in 0.2% serum; 100% = growth in 10% serum; proliferation, % at 10 µM; 330,000 tested, 0.29% active;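 active = compounds whose signal lies at least 3.5 SD above the mean of all wells on their plate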;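 also: 0% = DMSO-treated cells in low-serum medium and 100% = 10% serum control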
MOR-DOR ag – agonists of human mu-delta opioid receptor heterodimerization; cells, OPRM1-OPRD1 heterodimerization, luminescence; 340,000 tested, 0.3% active; P35372+P41143; AID 504326; activation, % at 9.3 µM;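 also: 0% = vehicle-treated cells and 100% = reference agonist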
HTR5A inv ag – counter-screen for OPRM1-OPRD1 inverse agonists: human HTR5A inverse agonism; P47898; HTR5A cell line, luminescence; inhibition, % at 9.3 µM; 340,000 tested, 0.083% active; AID 504634; in the data active = inhibition mostly above about 23%, no sharp cut-off; inactive = mostly below about 18%;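 also: 0% = cells with DMSO and 100% = no-cell wells with DMSO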
HTR5A ag ctr – activates human HTR5A in OPRM1-OPRD1 agonist counter-screen; P47898; HTR5A agonist assay, luminescence, cell-based; activation, % at 9.3 µM; 340,000 tested, 0.61% active; AID 504692; in the data active = activation mostly above about 9.5%, no sharp cut-off; inactive = mostly below about 7.6%;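 also: 0% = cells with vehicle only and 100% = reference agonist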
V-ATPase pH – regulators of yeast V-ATPase proton transport; S. cerevisiae, pHLuorin cytosolic pH fluorescence; response, % at 10 µM; 350,000 tested, 0.37% active; in the data active = response mostly above about 7.3%, no sharp cut-off; inactive = mostly below about 5.4%; also: actives read high
OPRM1-OPRD1 inv – inverse agonists of human mu-delta opioid receptor heterodimerization. P35372+P41143. cell-based MOR-DOR heterodimer luminescence, inverse agonism. inhibition, % at 9.3 µM. 340,000 tested, 0.21% active. AID 504357; in the data active = inhibition above about 22%, passing the limit was not always enough;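 also: 0% = cells with DMSO and 100% = wells without cells with DMSO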
OPRM1-D1 ag cf – confirmation of human OPRM1-OPRD1 heterodimerization agonists; activation, % at 9.3 µM; 830 tested, 45% active; AID 504904; shares compounds with MOR-DOR ag; cells, MOR-DOR heterodimerization, luminescence complementation;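 also: 0% = vehicle-treated cells and 100% = reference agonist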
HTR5A ag counter – activates human HTR5A in OPRM1-OPRD1 agonist counter-screen | 830 tested, 8% active | shares compounds with MOR-DOR ag | activation, % at 9.3 µM | HTR5A agonist counterscreen, cell luminescence; in the data active = activation above about 17%;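 also: 0% = vehicle-treated cells and 100% = reference agonist response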
* = called active by the depositor; . = not tested or not shown. A selection: hits, their analogues and other compounds. The true share with any hit is near 1.7%. Rule as the data show it, unless noted: active = activation above about 18%; inactive = the rest.

SMILES | MIN6 prolif | MOR-DOR ag | HTR5A inv ag | HTR5A ag ctr | V-ATPase pH | OPRM1-OPRD1 inv | OPRM1-D1 ag cf | HTR5A ag counter
Cc1ccc2nc(SC(C(=O)Nc3ccc(F)cc3)c3ccccc3)[nH]c2c1 (stereo not drawn) | -4.7 | 23.5* | -4.0 | 6.1 | 3.0 | -119.0 | 454.0* | -2.3
Cc1cc(=O)oc2cc(NC(=O)C3COc4ccccc4O3)ccc12 (stereo not drawn) | 1.3 | 20.5* | -1.4 | 0.6 | -2.5 | -122.5 | 38.6* | 13.8
CC(C)(C)/C(O)=C(/C#N)c1nc2ccccc2[nH]1 | 0.7 | 0.3 | 6.7 | -2.8 | -2.8 | -1.4 | . | .
O=C(c1ccccn1)N(Cc1cccs1)C1(C(=O)NC2CCCCC2)CCCCC1 | 0.8 | 28.3* | 8.9 | -3.2 | 2.7 | -132.2 | -0.1 | 2.6
COC(=O)C1CCN(Cc2cn(-c3ccccc3)nc2-c2ccc3c(c2)OCO3)CC1 | -2.7 | 51.0* | -3.4 | 1.2 | -2.8 | -266.9 | 10.6 | 13.0
CN(C)c1ccc(C(CNC(=O)Cc2cccc3ccccc23)N(C)C)cc1 (stereo not drawn) | -1.9 | 38.9* | -5.9 | -4.5 | 3.5 | -208.9 | 44.9* | 0.8
CC1CCc2sc3c(c2C1)c(=O)n(CC(=O)O)c(=O)n3Cc1ccc(Cl)cc1 (stereo not drawn) | -5.8 | -2.9 | -7.3 | 2.0 | 0.5 | 13.9 | . | .
O=C(CNC(=O)c1ccc(Br)o1)NCC1CCCCC1 | -0.8 | -2.5 | -1.7 | 0.7 | -3.5 | 10.8 | . | .
C#CC(=O)N(c1ccc(OC)c(OC)c1)C(C(=O)NC1CCCC1)c1cccs1 (stereo not drawn) | -4.8 | 38.6* | -51.1 | 3.9 | -4.9 | -227.7 | 18.8* | 21.5*
O=C(NCCc1c[nH]c2ccccc12)C(=O)NCC1OCCN1S(=O)(=O)c1ccc(F)cc1 (stereo not drawn) | 1.2 | 0.0 | -34.5 | 11.3 | 4.0 | 0.1 | . | .
Cc1ccc(NC(=O)c2cc(S(=O)(=O)N3CCCCC3)c[nH]2)cc1C | -0.8 | 29.9* | 6.5 | -2.2 | -4.0 | -177.2 | 14.4 | 8.5
O=C(NCC(c1ccc(F)cc1)N1CCOCC1)c1ccc(-c2ccccc2)cc1 (stereo not drawn) | -3.4 | 20.9* | 14.6 | -1.7 | 0.7 | -78.3 | 1.4 | -3.3
CCn1c(=O)c(C(=O)Nc2ncccc2O)c(O)c2ccccc21 | -1.5 | -3.1 | -8.9 | 3.2 | 1.6 | 15.9 | . | .
Cc1cc(C)c(NC(=O)c2ccc(CNS(=O)(=O)c3cc(C(F)(F)F)ccc3Cl)cc2)c(C)c1 | -3.4 | 4.1 | -22.3 | 2.6 | -0.9 | -22.9 | . | .
Cc1sc(NC(=S)NC(=O)C2CCCCC2)c(C(N)=O)c1C | 0.3 | 18.9* | -1.8 | -1.2 | 0.8 | -128.0 | 21.0* | -0.4
O=C(CCN1CCCCC1=O)NC1CCCN(Cc2ccc(Cl)cc2)C1 (stereo not drawn) | 0.3 | -1.1 | -5.5 | 4.5 | -2.7 | 6.2 | . | .
Cc1onc(-c2ccccc2Cl)c1C(=O)NC1CCCCCC1 | -4.8 | -0.1 | -4.9 | 1.2 | 0.8 | 0.7 | . | .
O=c1c2cc(NC(=S)N3CCCCCC3)ccc2nc2n1CCCCC2 | 1.2 | -0.1 | 1.2 | -0.5 | -4.1 | 0.5 | . | .
CCOc1ccc(NC(=S)N2CCN(S(=O)(=O)c3ccccc3)CC2)cc1 | -2.9 | 31.5* | 10.8 | -4.2 | 2.3 | -128.2 | 1.0 | -1.0
Cc1ccc(OCC(=O)NCCCNC(=O)c2ccncc2)cc1C | 0.0 | -2.1 | 2.3 | -0.8 | -1.2 | 11.5 | . | .
CC1Cc2cc(S(=O)(=O)CCC(=O)NCc3ccco3)ccc2N1C(=O)C1CC1 (stereo not drawn) | -3.9 | -2.1 | 12.2 | 2.2 | -5.2 | 10.6 | . | .
Cc1ccc(-c2csc(-c3c[nH]c4ccccc34)n2)c(C)c1 | -3.6 | 0.8 | 18.4 | -7.1 | 1.6 | -4.2 | . | .
O=C(CSc1nc(C(F)(F)F)cc(=O)[nH]1)Nc1nccs1 | -2.7 | -0.7 | 6.5 | -2.6 | -1.2 | 3.8 | . | .

Bioassay records (PubChem)
